The source of these data is PubChem BioAssay.

Molecules are shown by their SMILES. Activity calls are given as the source filed them.
Also: test concentration not given here.

Dihydroorotate dehydrogenase (quinone), mitochondrial (Plasmodium falciparum (isolate 3D7)), sequence (Q08210 whole entry, looked up): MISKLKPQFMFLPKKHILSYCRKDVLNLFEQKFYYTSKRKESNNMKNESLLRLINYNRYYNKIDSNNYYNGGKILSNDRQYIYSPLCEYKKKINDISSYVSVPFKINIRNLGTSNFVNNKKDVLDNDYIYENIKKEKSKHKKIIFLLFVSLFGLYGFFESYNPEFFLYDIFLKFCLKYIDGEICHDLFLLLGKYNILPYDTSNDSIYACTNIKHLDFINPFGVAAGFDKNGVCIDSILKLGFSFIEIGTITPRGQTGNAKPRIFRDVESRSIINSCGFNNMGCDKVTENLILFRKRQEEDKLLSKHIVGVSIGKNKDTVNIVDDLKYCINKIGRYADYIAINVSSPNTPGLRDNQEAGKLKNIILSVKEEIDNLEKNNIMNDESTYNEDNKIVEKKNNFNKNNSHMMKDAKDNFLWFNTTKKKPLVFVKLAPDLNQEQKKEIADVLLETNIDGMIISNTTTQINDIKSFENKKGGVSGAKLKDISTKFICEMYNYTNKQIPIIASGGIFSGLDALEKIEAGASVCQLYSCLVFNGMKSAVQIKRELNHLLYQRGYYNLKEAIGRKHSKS

System in the first assay: not listed separately
Put plainly: MM1S myeloma cell viability, profiling panel, resazurin fluorescence, basal, 24 h, PK04 Diversity Set (AID 1174).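 Also: MM1S multiple myeloma cell line.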 The note with it: higher = more signal, called active from +8 up or from −8 down.
On to `CN(C)C(=O)[C@]1(Cc2ccccc2N=[N+]=[N-])N=C(c2ccc(OCCCO)cc2)O[C@@H]1c1ccccc1N=[N+]=[N-]`, for which the z-score is -2.65 (inactive).

For the compound `CC(C)NC(=O)[C@@]1(c2ccc([N+](=O)[O-])cc2)CC(=O)N(C2CCCCC2)[C@@H]1c1ccc(CO)cc1I`, the z-score is 0.507 (inactive). With `COCCOC(=O)N1C(=O)[C@@]2(c3cc(C#Cc4ccc(OC)cc4)ccc31)[C@H](c1ccc(OCCO)cc1)N1[C@H](c3ccccc3)[C@H](c3ccccc3)OC(=O)[C@H]1[C@@H]2C(=O)N1CCN(c2ncccn2)CC1`, the z-score was 0.202 (inactive). In the case of `CCC[C@@H]1C[C@@]1(CCC)[C@@H](NC(=O)c1ccccc1)c1cccc(Cl)c1`, the z-score is 0.208 (inactive). Regarding `[N-]=[N+]=Nc1ccccc1[C@H]1OC(c2ccc(OCCCO)cc2)=N[C@@]1(CCS(=O)(=O)c1ccccc1)C(=O)NCC(O)CO` (stereo not given in full), the z-score was -0.0646 (inactive).

On to `O=C1N[C@@H](Cc2ccccc2)C(=O)N2[C@@H]1C[C@@H](C(=O)O)[C@H]2c1cccc(OCCO)c1`, for which the z-score was -0.0089 (inactive). For `COc1ccc([Si](C)(C)[C@@H]2[C@@H](CC(=O)N3CCC[C@H]3CO)O[C@]3(C(=O)N(c4ccccc4)c4ccccc43)[C@H]2C)cc1`, the z-score is 0.315 (inactive).

Consider `CC(C)N1C(=O)C[C@@](C(=O)NCC(F)(F)F)(c2ccc([N+](=O)[O-])cc2)[C@H]1c1ccc(CO)cc1`, for which the z-score is 1.26 (inactive). Take `CN1C(=O)C2C=CC(C(O)C#Cc3ccccc3)N(N3CCCCC3)C2C1=O` (stereo not given): the z-score is -0.347 (inactive). Consider `C=C(C)[C@@H]1CC=C(C(O)C2C=CC3C(=O)N(C)C(=O)C3N2Nc2ccccc2)CC1` (stereo not given in full), for which the z-score was -1.03 (inactive). Still for that read-out and setting: the value for `C=CCOC(=O)[C@@H]1[C@H]2C(=O)O[C@H](c3ccccc3)[C@H](c3ccccc3)N2[C@H](c2ccc(OCCOC(=O)[C@@H]3C[C@@H]4C(=O)NCC(=O)N4[C@@H]3c3ccc(O)cc3)cc2)[C@@]12C(=O)Nc1ccc(I)cc12` was 1.11 (inactive); that for `COC(=O)[C@@]1(Cc2ccc(OC)cc2)[C@H]2c3cc(C(=O)N(C)C)n(CCc4ccccn4)c3C[C@H]2CN1C(=O)c1ccccc1` was -2.34 (inactive).

Another assay concerns the target Dihydroorotate dehydrogenase (quinone), mitochondrial (Plasmodium falciparum (isolate 3D7)) (UniProt Q08210). Put plainly: PfDHODH enzyme inhibitors, primary screen, biochemical, C-terminal His tag, absorbance 600 nm (AID 1175).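 Also: recombinant parasite enzyme with a five histidine tag at its C terminus.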 Conditions: DCIP absorbance 600 nm, higher = more signal, called active from +8 up or from −8 down.
Regarding `O=C1C2C=CC(C(O)Cc3ccccc3)N(n3cnnc3)C2C(=O)N1Cc1ccccc1` (stereo not given), the composite z-score is 0.293 (inactive). For `Cc1ccc(S[C@]2(C(=O)NCCCN(C)C)CC(=O)N(Cc3ccccc3C(F)(F)F)[C@@H]2c2ccc(CO)cc2)cc1`, the composite z-score is -0.0819 (inactive). For `COc1cc(C(O)C2C=CC3C(=O)NC(=O)C3N2Nc2ccccn2)cc(OC)c1OC` (stereo not given), the composite z-score was 1.14 (inactive).

With `C=CCNC(=O)[C@H]1[C@@H]2C(=O)O[C@@H](c3ccccc3)[C@@H](c3ccccc3)N2[C@@H](c2ccccc2OCCO)[C@]12C(=O)Nc1ccc(C#CCC(C(=O)OC)C(=O)OC)cc12`, the composite z-score is -0.95 (inactive). On the same count and under the same terms, the value for `COCCOC(=O)N1C(=O)[C@@]2(c3cc(C#CCNC(N)=O)ccc31)[C@H](C(=O)N1CCN(c3ncccn3)CC1)[C@H]1C(=O)O[C@H](c3ccccc3)[C@H](c3ccccc3)N1[C@@H]2c1ccc(OCCO)cc1` was -0.0103 (inactive); that for `CCOC(=O)C[C@H]1[C@H](OC(=O)c2ccc(C(=O)c3ccccc3)cc2)[C@@H](NC(=O)c2ccc3ccccc3c2)c2cc(OCCCO)ccc2N1C(=O)Cc1ccc(OC)cc1` was -0.148 (inactive); that for `C[C@H]1NC(=O)[C@@]23C(=O)N[C@@H](Cc4ccccc4)C2[C@H](C)[C@@]2(C)O[C@H]2C3/C=C/C/C=C\CNC(=O)[C@@H]2CCCN2C1=O` (stereo not given in full) was -1.43 (inactive). For the compound `C=C(CCCC)/C(=C/C[C@@H](OC(=O)c1ccncc1)c1ccc(OCCO)cc1)c1cc(C(=O)OC)ccc1OC`, the composite z-score is -0.265 (inactive).

`CN1C(=O)C2C=CC(C(O)c3ccc([N+](=O)[O-])cc3)N(N3CCCCC3)C2C1=O` (stereo not given): the composite z-score was 0.0871 (inactive). As for `CC(C)C(=C=CC[C@H](O)c1ccc(OCCO)cc1)CCO`, the composite z-score was -0.324 (inactive). As to `C[C@H]1C2[C@H](Cc3ccccc3)NC(=O)[C@]23C(=O)N[C@H](Cc2ccccc2)C(=O)N2CCC[C@H]2C(=O)NC/C=C\C/C=C/C3[C@@H]2O[C@]12C` (stereo not given in full), the composite z-score is -1.51 (inactive).

`CN(C)CCCCCCNC(=O)[C@H]1C[C@H]2C(=O)N[C@@H](CCCCN)C(=O)N2[C@H]1c1cccc(OCCO)c1`: the composite z-score was -0.692 (inactive). On the same count and under the same terms, next, `C=CCC(OC(C)=O)[C@@H]1[C@@H](N(Cc2cc3ccccc3o2)C(=O)c2cccc3ccccc23)c2cc(OCCCO)ccc2N1C(=O)c1ccc(-c2ccccc2)cc1` (stereo not given in full): -0.0369 (inactive).
